PubChem BioAssay (NCATS)
Values joined by “and” are separate entries in the source; they are usually repeats but may differ in a detail not shown here. Equal values may be shown once. Inconclusive results are not listed. More than one record can exist for a structure, and the calls need not agree. Active and inactive are the calls of the source. Unless noted, the call rests on the fitted dose curve; in most records, active means well fitted curve in the direction sought with a large enough effect; inconclusive means small, poorly fitted or top-dose-only effect, or another doubt; inactive means no such curve, though single readings can be large; an effect the other way counts as inactive or inconclusive.

What was measured:
[1] = molecular target: Cytochrome P450 2D6 (Homo sapiens) (UniProt P10635); assay: Cytochrome P450 family 2 subfamily D member 6 (CYP2D6) small molecule antagonists: luciferase biochemical (cell-free) qHTS assay (AID 1645840; active means well fitted curve in the direction sought with a large enough effect in the repeat runs; an effect the other way counts as inactive or inconclusive; further: nearly all actives have a fitted effect of over 55% in size)
Summary of the method: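 P450-Glo CYP2D6 system: proluciferin substrate converted by enzyme to luciferin, read by luminescence proportional to activity. Enzyme-substrate mix with compound 10 min at room temperature, then NADPH regeneration 1 h before detection reagent.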

[2] = molecular target: Cytochrome P450 2C9 (Homo sapiens) (UniProt P11712); assay: Cytochrome P450 family 2 subfamily C member 9 (CYP2C9) small molecule antagonists: luciferase biochemical (cell-free) qHTS assay (AID 1645842; active means well fitted curve in the direction sought with a large enough effect in the repeat runs; an effect the other way counts as inactive or inconclusive; further: nearly all actives have a fitted effect of over 55% in size)
Summary of the method: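 P450-Glo CYP2C9 system: proluciferin substrate with enzyme in mix containing 0.4% BSA, 10 min at room temperature, then NADPH regeneration solution added and incubated 1 h at 37C. Detection reagent stopped reaction; luminescence read after 20 min as RLU.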

[3] = Primary qHTS for inhibitors of nuclear receptor binding SET domain protein 2 (NSD2) in an isogenic RCH-ACV NSD2 p.E1099K mutant (9B) (AID 1645876); further: nearly all actives have a fitted effect of over 70% in size
[4] = Primary qHTS for inhibitors of nuclear receptor binding SET domain protein 2 (NSD2) in an RCH-ACV wild type WT cells (2C) (AID 1645877); further: nearly all actives have a fitted effect of over 70% in size
Potency means the concentration at half of the fitted maximal effect.

Chain of Cytochrome P450 2C9 (Homo sapiens) (P11712 whole entry, looked up): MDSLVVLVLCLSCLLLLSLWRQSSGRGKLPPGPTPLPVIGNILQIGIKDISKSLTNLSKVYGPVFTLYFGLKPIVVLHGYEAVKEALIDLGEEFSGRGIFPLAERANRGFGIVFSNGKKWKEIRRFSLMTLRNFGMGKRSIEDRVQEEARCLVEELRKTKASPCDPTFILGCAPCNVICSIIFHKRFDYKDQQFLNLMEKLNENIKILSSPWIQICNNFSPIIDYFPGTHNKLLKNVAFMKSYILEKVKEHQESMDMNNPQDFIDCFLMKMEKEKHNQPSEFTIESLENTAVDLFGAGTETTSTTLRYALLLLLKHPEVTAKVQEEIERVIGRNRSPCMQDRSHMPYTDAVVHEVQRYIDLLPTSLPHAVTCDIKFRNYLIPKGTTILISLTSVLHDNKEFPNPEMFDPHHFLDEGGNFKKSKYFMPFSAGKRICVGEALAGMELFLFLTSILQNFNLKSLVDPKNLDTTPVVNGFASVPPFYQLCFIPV
Chain of Cytochrome P450 2D6 (Homo sapiens) (P10635 whole entry, looked up): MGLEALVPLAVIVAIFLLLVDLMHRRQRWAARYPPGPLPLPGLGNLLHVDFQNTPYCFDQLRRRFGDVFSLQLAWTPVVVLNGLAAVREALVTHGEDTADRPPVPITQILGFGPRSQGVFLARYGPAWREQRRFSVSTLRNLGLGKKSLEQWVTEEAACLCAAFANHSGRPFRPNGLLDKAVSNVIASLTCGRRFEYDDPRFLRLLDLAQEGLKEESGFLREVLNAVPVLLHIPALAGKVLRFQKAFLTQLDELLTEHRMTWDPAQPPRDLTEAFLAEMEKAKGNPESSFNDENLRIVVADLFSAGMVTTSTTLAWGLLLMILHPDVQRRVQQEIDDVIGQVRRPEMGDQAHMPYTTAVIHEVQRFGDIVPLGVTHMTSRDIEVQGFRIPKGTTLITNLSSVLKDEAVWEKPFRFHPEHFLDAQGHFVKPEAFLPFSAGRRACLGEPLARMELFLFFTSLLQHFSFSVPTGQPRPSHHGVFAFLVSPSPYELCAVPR

SMILES	Potency [1]	Potency [2]	Potency [3]	Potency [4]
CC(C)CNc1ccnc(NCc2csc(-c3ccccc3)n2)n1	1.2 µM (active)	10.7 µM (active)	5.9 µM (active)	8.33 µM (active)
CNC(=O)[C@H](Cc1ccccc1)NC(=O)[C@H](CC(C)C)[C@H](CSc1cccs1)C(=O)NO	inactive	inactive	inactive	inactive
CN(C)c1nc(Cc2ccc(NC(=O)c3ccc(C(F)(F)F)cc3)cc2)nc(N(C)C)c1CC(=O)O	inactive	inactive	inactive	inactive
Cc1ccccc1-n1c(Cn2nc(-c3cccc(O)c3)c3c(N)ncnc32)nc2cccc(C)c2c1=O	inactive	2.13 µM (active)	0.186 µM (active)	–
Cc1cnc(CNC(=O)c2c(=O)c3ccc(N4CCCN(C)CC4)nc3n3c2sc2ccccc23)cn1	inactive	inactive	0.152 µM (active)	0.121 µM (active)
CC(C)(C)c1nc(-c2cccc(NS(=O)(=O)c3c(F)cccc3F)c2F)c(-c2ccnc(N)n2)s1	inactive	6.74 µM (active)	5.9 µM (active)	4.68 µM (active)
Cc1ccccc1C(=O)c1ccc(Nc2ccc(Br)cc2N)cc1Cl	15.1 µM (active)	10.7 µM (active)	16.6 µM (active) and 5.78 µM (active)	–
CCc1cccc(CC)c1NC(=O)N1Cc2[nH]nc(NC(=O)c3ccc(N4CCN(C)CC4)cc3)c2C1	inactive	inactive	817 nM (active) and 1.18 µM (active)	–
CCN1C[C@H](C)n2c(c(O)c3c(=O)n(Cc4ccc(F)c(Cl)c4)nc(C(=O)NC)c32)C1=O	inactive	8.49 µM (active)	inactive	inactive
c1cc(OCCN2CCCCC2)cc(-c2n[nH]c3ccc(-c4ncn[nH]4)cc23)c1	15.1 µM (active)	inactive	16.6 µM (active)	13.2 µM (active)
Nc1ccc(-c2ccc3ncc4ccc(=O)n(-c5cccc(C(F)(F)F)c5)c4c3c2)cn1	23.9 µM (active)	2.13 µM (active)	14.8 nM (active) and 23.1 nM (active)	20.9 nM (active) and 18.4 nM (active)
CNC(=O)c1c(-c2ccc(F)cc2)oc2cc(N(CCO)S(C)(=O)=O)c(C3CC3)cc12	inactive	10.7 µM (active)	inactive	inactive
CNC1CCC(N(Cc2cccc(-c3ccncc3)c2)C(=O)c2sc3ccccc3c2Cl)CC1 (stereo not drawn)	4.25 µM (active)	10.7 µM (active)	5.15 µM (active) and 9.34 µM (active)	5.78 µM (active) and 7.42 µM (active)
Cc1nn(Cc2ccccc2Cl)c(C)c1CN(C)CC(O)COc1ccc(Cl)cc1 (stereo not drawn)	0.536 µM (active)	inactive	18.6 µM (active)	14.8 µM (active)
Cc1ccccc1C(C(=O)NC1CCCCC1)N(C(=O)CNc1ccc(C#N)cc1)c1cccc(F)c1 (stereo not drawn)	inactive	1.34 µM (active)	inactive	inactive
N#CC(c1ccnc(NCCc2cccnc2)n1)c1nc2ccccc2s1 (stereo not drawn)	–	–	14.8 µM (active)	–
CCN1CCN(c2ccc(Nc3cc(N(C)C(=O)Nc4c(Cl)c(OC)cc(OC)c4Cl)ncn3)cc2)CC1	–	23.9 µM (active)	inactive	–
CN1CCc2c(n(Cc3ccc(C(=O)NO)cc3)c3ccccc23)C1	6.74 µM (active)	–	18.3 µM (active) and 16.6 µM (active)	14.5 µM (active) and 18.6 µM (active)
CC1=C(C(=O)Nc2cc3cn[nH]c3cc2F)C(c2ccc(C(F)(F)F)cc2)CC(=O)N1 (stereo not drawn)	–	19 µM (active)	–	–
Cc1csc(-c2nnc(Nc3ccc(Oc4ncccc4-c4ccnc(N)n4)cc3)c3ccccc23)c1	inactive	12 µM (active)	–	inactive and 3 nM (active)
N#CC(c1ccc(Cl)cc1)c1c(Cl)cc(-n2ncc(=O)[nH]c2=O)cc1Cl (stereo not drawn)	–	19 µM (active)	–	inactive
COc1ccc(-c2nc3ccc(C4=NNC(=O)CC4C)cc3[nH]2)cc1 (stereo not drawn)	inactive	–	9.44 µM (active) and 14.8 µM (active)	5.96 µM (active) and 11.8 µM (active)
CNc1nc(Nc2ccc(C(=O)N3CCOCC3)cc2OC)ncc1Cl	–	inactive	–	–
